The results in this text go back to PubChem BioAssay (NCI).

This is part of a sample that, as a whole, favours compounds with a hit. Of some 79,000 tested, about 15% had one in any assay. Unmarked numbers belong to inactive results. The source made the active and inactive calls. Cut-off read from the data, not from the text of the source: active = growth inhibition above about 70%; inactive = the rest.

This experiment can be described thus: NCI Yeast Anticancer Drug Screen. Data for the rad50 strain (AID 155).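 Note: 0% = growth of vehicle-only cultures of the same strain.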 The following applies: S. cerevisiae rad50 strain growth inhibition; at 50.0 µM; stronger effect = higher value. Put shortly:
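Cells are treated with compound, grown, and their growth is then scored against vehicle-only cultures of the same repair-deficient yeast strain.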
On to `Clc1ccc(C(CI)c2ccccc2Cl)cc1` (stereo not given), for which the growth inhibition was 10.8%.
For `O=C1NC(=O)C(c2ccc3c(c2)OCO3)N1` (stereo not given), the growth inhibition is -3.25%.
In the case of `Cc1ccc(N=C2SC(c3ccc(C)cc3)(c3ccc(C)cc3)c3ccccc32)cc1` it was -35%; in that of `NC(=S)NNC(=O)/C(=C/c1ccc(/C=C(\NC(=O)c2ccccc2)C(=O)NNC(N)=S)cc1)NC(=O)c1ccccc1`, 32.8%.
In the case of `CC1=CC(=O)[C@@H](O)[C@]2(C)[C@H]3[C@@]4(O)OC[C@]35[C@H]([C@@H](CO)[C@H]4O)[C@@H](OC3OC(CO)C(O)C(O)C3O)C(=O)O[C@@H]5C[C@@H]12` (stereo not given in full) it was -9.55%; in that of `O=C1CCCCC1COCC1CCCCC1=O` (stereo not given), -4.8%; in that of `CC(=O)c1nc2ccccc2n1CC(=O)c1ccc(Cl)cc1`, -9.25%.
`Cc1cc(C)c(NC(=O)Nc2ccccc2F)cc1C`: the growth inhibition was 18.7%.
The result for `CCCCC(CC)C(=S)N1CCOCC1` (stereo not given) reads 0.95%; that for `Nc1ccc2[nH]cc(CCC(=O)O)c2c1`, -11.8%; that for `O=C1c2c(nc3ccccc3c2-c2ccccc2)CN1Nc1ccccc1`, -12%.
In the case of `NC(=O)c1cc(Br)ccc1O` it was 11.2%; in that of `C1CC(CCN2CCOCC2)CCN1`, -16.4%; in that of `COc1ccc(C(=O)C(C)C(O)C(=O)O)c(O)c1C` (stereo not given), 8.15%.
Turning to `N#CC(=O)Nc1ccc(Cl)c(Cl)c1`, the growth inhibition was -18.6%.
As for `Cc1ccccc1C(=O)NNC(=O)c1cccc2ccccc12`, the growth inhibition is 27.6%.
For the molecule `CC(C)(C)C1CCC2c3c([nH]c4ccccc34)C3C(=O)N(c4ccc(Cl)cc4)C(=O)C3C2C1` (stereo not given), the growth inhibition is 37.6%.
In the case of `O=C1C(=C(c2ccc([N+](=O)[O-])cc2)N2CCOCC2)C(=O)c2ccccc21` it was 8.9%.
In the case of `Clc1c(-c2ccccc2)oc2nc3ccccc3nc12`, the growth inhibition is 13.9%.
The result for `CC(NC(=O)C(CC(=O)OCc1ccccc1)NC(=O)OCc1ccccc1)c1ccccc1` (stereo not given) reads 9.5%; that for `CCC(C)(O)C(C)(O)CC` (stereo not given), -6.55%; that for `Cc1nc2ccccc2c(=O)n1NC(=O)c1ccccc1O`, -7.45%.
Consider `COC1(C)CCC2(O)C(=O)OC3C(O)COC32O1` (stereo not given), for which the growth inhibition was -3.45%.
In the case of `CCOC(=O)c1ccc(NC(=S)NC(=O)c2cccc([N+](=O)[O-])c2)cc1` it was -3.15%.
As to `C=CCOc1ccc(S(=O)(=O)c2ccc(OCC=C)cc2)cc1`, the growth inhibition was 3.55%.
The result for `COc1cccc2c(Cl)c3ccc(Cl)cc3nc12` reads 11.4%; that for `CCN(CC)Cc1ccccc1CO`, 3.05%.
The result for `NC(=O)NNC(=O)NC12CC3CC(CC(C3)C1)C2` reads -19%.
The result for `CCCCCCC(=O)OCC` reads 16.3%.
`CCCCCCCCCCCCCCCCN` (tested in a mixture with another compound): the growth inhibition is 29.9%.
For the molecule `Cc1c2c(cc3c1[nH]c1ccccc13)C(=O)c1ccccc1C2=O`, the growth inhibition is 75.5% (active).
`O=C1c2cc3c(cc2C(=O)c2[nH]c(=O)ccc21)CCCC3`: the growth inhibition was 11.5%.
On to `COc1cc2c3c(c1)[nH]c(=S)n3C(=O)CS2`, for which the growth inhibition was -18.9%.
Consider `Cc1cc([N+](=O)[O-])cnc1Cl`, for which the growth inhibition is -14.1%.
In the case of `Clc1ccccc1/C=C(/c1ccccc1)c1ccccn1` it was 37.5%; in that of `Nc1cnc(Nc2cccc3ccccc23)o1`, -26.3%.
For `S=c1[nH]c2ccccc2n2cccc12`, the growth inhibition is 14.9%.
The result for `c1ccc(CCc2nccc3ccccc23)cc1` reads 8.55%; that for `N#C/C(=C\Nc1ccccn1)C(=O)c1ccco1`, 6.85%; that for `CC/C(CC(=O)CCC(=O)Nc1ccccc1[N+](=O)[O-])=N/NC(=O)C[n+]1ccccc1`, -1.8%.
